Data: PubChem BioAssay (EPA / NIEHS)
Values joined by “and” are separate entries in the source; they are usually repeats but may differ in a detail not shown here. Equal values may be shown once. Inconclusive results are not listed. Some compounds were tested as several samples or in several runs, with calls that do not always agree. Active and inactive are the calls of the source. Rule for the calls, unless noted: active = hit-call score of the fitted dose curve at least 0.9, where 1 is the maximum; inconclusive = response in the unintended direction; inactive = score below 0.9.

Experiments:
[1] = ATG_RORE_CIS: Attagene CIS-FACTORIAL HepG2 Assay for human RAR-related Orphan Receptor Element (RORE) (AID 2282959; active = hit-call score of the fitted dose curve at least 0.9, where 1 is the maximum; inactive = score below 0.9); details: HepG2 Attagene cis-factorial RORE reporter, mRNA; actives raise or lower the signal
Method in brief: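 Fluorescence intensity of reporter-specific cDNA fragments, separated by capillary electrophoresis, gives the signal. Source: HepG2 liver cells transiently transfected with cis-element reporters and exposed 24 h; DMSO-normalized bidirectional fit.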

[2] = ATG_M_32_TRANS: Attagene TRANS-FACTORIAL HepG2 Assay for M32 Transcription Factor (Internal Marker) (AID 2282984); details: HepG2 Attagene TRANS M32 internal marker reporter;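 note: transcript level of a background control reporter unit measured by RT-PCR and capillary electrophoresis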
Method in brief: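 Internal background reporter in transfected HepG2: after 24 h chemical exposure, RNA reverse-transcribed, reporter cDNA amplified, fluorescently labelled and HpaI-cut, then sized by capillary electrophoresis. Gain of signal fitted against DMSO control.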

[3] = target: human Retinoid X Receptor beta (RXRb), RXRB (gene 6257) (UniProt P28702); test: ATG_RXRb_TRANS: Attagene TRANS-FACTORIAL HepG2 Assay for human Retinoid X Receptor beta (RXRb) (AID 2283013)
Sequence of human Retinoid X Receptor beta (RXRb), RXRB (gene 6257) (P28702 whole entry, looked up, the tested form may be a part): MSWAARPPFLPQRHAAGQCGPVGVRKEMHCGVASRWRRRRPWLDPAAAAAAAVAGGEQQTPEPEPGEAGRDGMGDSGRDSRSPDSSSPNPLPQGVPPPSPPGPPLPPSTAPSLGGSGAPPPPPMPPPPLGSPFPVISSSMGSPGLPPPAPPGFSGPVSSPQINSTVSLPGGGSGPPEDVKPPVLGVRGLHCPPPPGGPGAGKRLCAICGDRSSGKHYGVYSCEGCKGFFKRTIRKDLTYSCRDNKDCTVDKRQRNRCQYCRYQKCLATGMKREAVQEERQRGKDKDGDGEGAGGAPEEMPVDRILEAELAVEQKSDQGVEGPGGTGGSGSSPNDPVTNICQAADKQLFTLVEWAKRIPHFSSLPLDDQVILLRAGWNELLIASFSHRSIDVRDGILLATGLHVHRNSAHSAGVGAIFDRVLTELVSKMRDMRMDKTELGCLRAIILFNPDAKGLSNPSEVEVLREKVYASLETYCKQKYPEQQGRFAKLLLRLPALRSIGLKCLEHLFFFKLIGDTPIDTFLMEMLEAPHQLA
Method in brief: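 Chimeric receptor-Gal4 activity was assessed in transiently transfected human HepG2 cells after 24 h exposure. Transcripts from GAL4-UAS reporters were quantified by fluorescent RT-PCR and capillary electrophoresis, with DMSO as negative control and baseline.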

[4] = TOX21_p53_BLA_p4_viability: Viability Assessment in the Tox21 HCT-116 p53 Agonism Beta-lactamase Assay, Phase 4 (AID 2283597);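 note: hits lower the luminescence signal meaning cytotoxicity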
Method in brief: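 In this multiplexed secondary endpoint, HCT116 cells (4000 per well, compound at 5 h, 16 h treatment) received CellTiter-Glo after the beta-lactamase read. Luminescence after 30 min RT reflects ATP, and falling signal marks cytotoxicity.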

[5] = ATG_GAL4_TRANS: Attagene TRANS-FACTORIAL HepG2 Assay for GAL4 (Internal Marker) (AID 2282976); details: HepG2 Attagene TRANS GAL4 internal marker reporter
Method in brief: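 Liver HepG2 line bearing multiplexed GAL4-UAS reporter constructs; 24 h chemical treatment. Transcripts were quantified as fluorescent fragments on capillary electrophoresis after RT-PCR and HpaI cut, with activity fitted upward from DMSO.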

[6] = target: human RAR-related Orphan Receptor beta (RORb), RORB (gene 6096) (UniProt Q92753); test: ATG_RORb_TRANS: Attagene TRANS-FACTORIAL HepG2 Assay for human RAR-related Orphan Receptor beta (RORb) (AID 2283010)
Sequence of human RAR-related Orphan Receptor beta (RORb), RORB (gene 6096) (Q92753 whole entry, looked up, the tested form may be a part): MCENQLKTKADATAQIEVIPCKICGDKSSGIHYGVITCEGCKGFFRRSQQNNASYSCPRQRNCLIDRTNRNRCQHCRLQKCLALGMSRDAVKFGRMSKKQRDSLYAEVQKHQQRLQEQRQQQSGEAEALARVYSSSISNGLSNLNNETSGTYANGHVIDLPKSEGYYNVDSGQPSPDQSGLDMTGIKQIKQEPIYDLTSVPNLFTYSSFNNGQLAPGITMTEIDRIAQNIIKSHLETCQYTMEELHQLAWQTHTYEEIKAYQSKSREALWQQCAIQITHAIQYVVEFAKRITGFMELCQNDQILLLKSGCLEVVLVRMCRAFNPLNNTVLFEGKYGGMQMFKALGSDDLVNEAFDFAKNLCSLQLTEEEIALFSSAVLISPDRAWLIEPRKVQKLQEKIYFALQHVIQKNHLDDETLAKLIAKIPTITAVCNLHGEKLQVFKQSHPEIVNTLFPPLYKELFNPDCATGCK
Method in brief: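 Transfect HepG2 with multiple GAL4-UAS reporter transcription units; dose chemicals for 24 h; isolate RNA, reverse-transcribe and PCR-amplify reporter sequences; label, digest and resolve fragments by capillary electrophoresis; fit increases relative to DMSO.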

[7] = target: human RAR-related Orphan Receptor gamma (RORg), RORC (gene 6097) (UniProt P51449); test: ATG_RORg_TRANS: Attagene TRANS-FACTORIAL HepG2 Assay for human RAR-related Orphan Receptor gamma (RORg) (AID 2283011)
Sequence of human RAR-related Orphan Receptor gamma (RORg), RORC (gene 6097) (P51449 whole entry, looked up, the tested form may be a part): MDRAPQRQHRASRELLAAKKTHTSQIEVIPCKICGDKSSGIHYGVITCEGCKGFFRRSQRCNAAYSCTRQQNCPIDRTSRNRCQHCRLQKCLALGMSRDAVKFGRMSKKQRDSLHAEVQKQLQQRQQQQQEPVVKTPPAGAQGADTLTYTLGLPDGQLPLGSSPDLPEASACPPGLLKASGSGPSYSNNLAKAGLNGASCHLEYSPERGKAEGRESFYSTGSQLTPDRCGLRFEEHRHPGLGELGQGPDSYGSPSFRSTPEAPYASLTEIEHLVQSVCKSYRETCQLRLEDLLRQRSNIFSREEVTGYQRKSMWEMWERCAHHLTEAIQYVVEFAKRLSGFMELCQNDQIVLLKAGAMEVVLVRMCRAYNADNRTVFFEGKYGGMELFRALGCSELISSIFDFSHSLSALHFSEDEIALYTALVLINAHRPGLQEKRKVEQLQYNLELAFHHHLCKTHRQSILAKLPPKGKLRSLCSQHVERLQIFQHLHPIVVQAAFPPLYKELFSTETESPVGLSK
Method in brief: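 Chimeric RORg-Gal4 transactivation in transfected HepG2; 24 h exposure; RT-PCR/capillary electrophoresis readout of reporter mRNA, DMSO baseline.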

[8] = target: Retinoic acid receptor RXR-alpha (Homo sapiens) (UniProt P19793); test: ATG_RXRa_TRANS: Attagene TRANS-FACTORIAL HepG2 Assay for human Retinoid X Receptor alpha (RXRa) (AID 2283012)
Sequence of Retinoic acid receptor RXR-alpha (Homo sapiens) (P19793 whole entry, looked up, the tested form may be a part): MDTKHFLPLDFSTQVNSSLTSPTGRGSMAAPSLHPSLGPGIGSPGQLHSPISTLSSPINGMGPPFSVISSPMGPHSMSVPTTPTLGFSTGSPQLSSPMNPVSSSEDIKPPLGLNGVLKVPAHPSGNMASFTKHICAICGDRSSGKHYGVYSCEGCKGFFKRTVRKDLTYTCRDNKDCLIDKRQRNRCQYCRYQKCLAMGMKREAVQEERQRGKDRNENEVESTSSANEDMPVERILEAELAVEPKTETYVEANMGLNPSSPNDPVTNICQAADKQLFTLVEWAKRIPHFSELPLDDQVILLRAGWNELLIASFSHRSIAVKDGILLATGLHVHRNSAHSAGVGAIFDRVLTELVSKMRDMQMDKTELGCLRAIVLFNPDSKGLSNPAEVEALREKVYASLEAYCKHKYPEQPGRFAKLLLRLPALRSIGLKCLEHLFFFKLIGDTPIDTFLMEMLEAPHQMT
Method in brief: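 Measures exogenous chimeric NR-GAL4 activity in transfected HepG2 liver cells after 24 h of dosing. Induced reporter mRNA was detected by RT-PCR with capillary electrophoresis, and gain of signal was analysed against DMSO.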

[9] = target: Bile acid receptor (Homo sapiens) (UniProt Q96RI1); test: ATG_IR1_CIS: Attagene CIS-FACTORIAL HepG2 Assay for human Nuclear Receptor Subfamily 1 Group H Member 4 (NR1H4), IR1 submotif (AID 2282946; active = hit-call score of the fitted dose curve at least 0.9, where 1 is the maximum; inactive = score below 0.9); details: IR1 reporter transcription, actives raise or lower the signal
Sequence of Bile acid receptor (Homo sapiens) (Q96RI1 whole entry, looked up): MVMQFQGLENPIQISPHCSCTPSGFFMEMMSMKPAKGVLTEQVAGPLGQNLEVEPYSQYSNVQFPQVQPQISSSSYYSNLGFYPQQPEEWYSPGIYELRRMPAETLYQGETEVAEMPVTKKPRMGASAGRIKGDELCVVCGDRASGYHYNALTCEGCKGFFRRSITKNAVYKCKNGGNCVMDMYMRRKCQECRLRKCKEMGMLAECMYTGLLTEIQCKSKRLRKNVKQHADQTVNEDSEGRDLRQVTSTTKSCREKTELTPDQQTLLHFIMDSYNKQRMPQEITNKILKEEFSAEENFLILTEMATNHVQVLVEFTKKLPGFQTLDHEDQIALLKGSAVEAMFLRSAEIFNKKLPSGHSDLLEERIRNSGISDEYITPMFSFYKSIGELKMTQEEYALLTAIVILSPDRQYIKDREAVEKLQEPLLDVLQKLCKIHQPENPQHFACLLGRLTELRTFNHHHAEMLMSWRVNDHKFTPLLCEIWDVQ
Method in brief: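 HepG2 cells transiently transfected with multiplexed cis-element reporter units read endogenous transcription factor activity. After 24 h compound exposure, reporter mRNA was quantified by RT-PCR, fluorescent labelling, HpaI digestion and capillary electrophoresis; bidirectional fitting versus DMSO baseline.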

[10] = ATG_PPRE_CIS: Attagene CIS-FACTORIAL HepG2 Assay for human Peroxisome Proliferator-activated Response Element (PPRE) (AID 2282958; active = hit-call score of the fitted dose curve at least 0.9, where 1 is the maximum; inactive = score below 0.9); details: HepG2 PPRE cis-element reporter, Attagene transcription factor profiling; actives raise or lower the signal
Method in brief: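 Multiplexed reporter transcription units under cis-regulatory promoters were transfected into HepG2 cells to capture endogenous factor activity. A 24 h incubation preceded RNA isolation and fluorescent RT-PCR fragment analysis.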

[11] = target: Oxysterols receptor LXR-beta (Homo sapiens) (UniProt P55055); test: ATG_LXRb_TRANS: Attagene TRANS-FACTORIAL HepG2 Assay for human Liver X Receptor beta (LXRb) (AID 2282981); details: HepG2 Attagene TRANS GAL4-LXRb reporter, mRNA
Sequence of Oxysterols receptor LXR-beta (Homo sapiens) (P55055 whole entry, looked up, the tested form may be a part): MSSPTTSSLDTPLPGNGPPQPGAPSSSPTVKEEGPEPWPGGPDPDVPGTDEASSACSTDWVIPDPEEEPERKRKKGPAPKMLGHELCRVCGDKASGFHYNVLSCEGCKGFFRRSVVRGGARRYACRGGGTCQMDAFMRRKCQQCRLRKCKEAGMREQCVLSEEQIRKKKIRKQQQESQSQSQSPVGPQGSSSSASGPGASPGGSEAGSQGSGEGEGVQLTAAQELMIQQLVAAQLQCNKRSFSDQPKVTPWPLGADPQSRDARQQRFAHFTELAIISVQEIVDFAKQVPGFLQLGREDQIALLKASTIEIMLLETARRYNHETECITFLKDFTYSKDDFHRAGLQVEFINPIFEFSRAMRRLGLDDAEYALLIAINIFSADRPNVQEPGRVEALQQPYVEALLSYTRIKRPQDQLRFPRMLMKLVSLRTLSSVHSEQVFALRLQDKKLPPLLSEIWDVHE
Method in brief: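 After 24 h chemical treatment of transfected HepG2 cells carrying exogenous NR-Gal4 chimeras, reporter mRNA was quantified by fluorescent RT-PCR and capillary electrophoresis; activity taken as increase over DMSO controls.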

[12] = BSK_3C_uPAR: BioMAP Diversity Plus: 3C Assay for Urokinase-type plasminogen activator receptor (uPAR) Biomarker Activity (AID 2282998; active = hit-call score of the fitted dose curve at least 0.9, where 1 is the maximum; inactive = score below 0.9); details: BioMAP 3C HUVEC, uPAR biomarker ELISA; actives raise or lower the signal
Method in brief: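 In this endothelial cell-based assay, human umbilical vein primary cells were treated with chemicals and harvested at 24 h. uPAR was quantified using ELISA, with gains or losses fitted relative to DMSO controls.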

[13] = BSK_4H_Eotaxin3: BioMAP Diversity Plus: 4H Assay for Eotaxin 3 Biomarker Activity (AID 2283000; active = hit-call score of the fitted dose curve at least 0.9, where 1 is the maximum; inactive = score below 0.9); details: primary human endothelial cells (HUVEC); actives raise or lower the signal
Method in brief: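 ELISA quantitation of CCL26 (Eotaxin-3) protein from chemically dosed human vascular endothelial cells at 24 h; increases and decreases both scored relative to DMSO-treated baseline.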

[14] = read-out: Monocyte Chemoattractant Protein-1 (MCP1), CCL2 (gene 6347); test: BSK_4H_MCP1: BioMAP Diversity Plus: 4H Assay for Monocyte Chemoattractant Protein-1 (MCP1) Biomarker Activity (AID 2283018; active = hit-call score of the fitted dose curve at least 0.9, where 1 is the maximum; inactive = score below 0.9); details: primary human endothelial cells (HUVEC); actives raise or lower the signal
Method in brief: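 Endothelial cells from umbilical vein were treated with test chemical, then after 24 h MCP-1 levels were quantified by ELISA; endpoint values came from bidirectional fitting with DMSO as baseline of activity.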

[15] = TOX21_p53_BLA_p2_viability: Viability Assessment in the Tox21 HCT-116 p53 Agonism Beta-lactamase Assay, Phase 2 (AID 2283591);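 note: compound exposure lasted 16 h at 37 °C; actives lower the ATP signal meaning cytotoxicity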
Method in brief: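 Cytotoxicity readout: CellTiter-Glo ATP luminescence, 30 min at room temperature, after the beta-lactamase read. Cells were HCT116 exposed 16 h at 37C to compounds pin-transferred at 217-fold dilution from DMSO stocks.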

[16] = target: Cellular tumor antigen p53 (Homo sapiens) (UniProt P04637); test: TOX21_p53_BLA_p2_ratio: Tox21 HCT-116 p53 Agonism Beta-lactamase Assay, Ratio, Phase 2 (AID 2283592)
Sequence of Cellular tumor antigen p53 (Homo sapiens) (P04637 whole entry, looked up): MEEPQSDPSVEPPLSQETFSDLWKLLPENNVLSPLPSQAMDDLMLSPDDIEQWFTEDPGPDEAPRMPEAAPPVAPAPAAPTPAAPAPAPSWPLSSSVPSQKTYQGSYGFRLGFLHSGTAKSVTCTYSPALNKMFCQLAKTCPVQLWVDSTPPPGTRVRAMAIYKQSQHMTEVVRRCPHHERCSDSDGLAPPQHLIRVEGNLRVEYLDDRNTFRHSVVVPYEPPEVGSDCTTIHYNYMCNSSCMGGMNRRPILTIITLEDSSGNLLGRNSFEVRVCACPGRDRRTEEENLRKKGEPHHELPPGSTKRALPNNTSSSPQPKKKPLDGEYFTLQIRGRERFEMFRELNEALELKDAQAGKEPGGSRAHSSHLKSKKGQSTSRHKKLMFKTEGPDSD
Method in brief: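 DMSO-normalized, positive-direction endpoint derived from the 460 nm/530 nm FRET ratio in HCT116 p53 beta-lactamase reporter cells exposed 16 h at 37C and loaded with CCF4-AM for 2 h.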

[17] = target: Cellular tumor antigen p53 (Homo sapiens) (UniProt P04637); test: TOX21_p53_BLA_p3_ratio: Tox21 HCT-116 p53 Agonism Beta-lactamase Assay, Ratio, Phase 3 (AID 2283596)
Method in brief: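 Cells were seeded at 4000/well, rested 5 h at 37C, then dosed with DMSO compound solutions (217-fold dilution) for 16 h. CCF4-AM substrate was loaded for 2 h at room temperature, and the 460/530 nm emission ratio was fitted for gain of signal versus DMSO.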

[18] = target: Cellular tumor antigen p53 (Homo sapiens) (UniProt P04637); test: TOX21_p53_BLA_p4_ratio: Tox21 HCT-116 p53 Agonism Beta-lactamase Assay, Ratio, Phase 4 (AID 2283601)
Method in brief: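 Signal is the blue/green (460nm/530nm) ratio of cleaved versus uncleaved CCF4-AM substrate, read after 2 h substrate loading. Cells were HCT116 carrying the p53-responsive beta-lactamase reporter, dosed 16 h at 37C, 5% CO2; CellTiter-Glo measured in parallel.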

[19] = target: human Peroxisome Proliferator-activated Receptor alpha (PPARa), PPARA (gene 5465) (UniProt Q07869); test: ATG_PPARa_TRANS: Attagene TRANS-FACTORIAL HepG2 Assay for human Peroxisome Proliferator-activated Receptor alpha (PPARa) (AID 2283001)
Sequence of human Peroxisome Proliferator-activated Receptor alpha (PPARa), PPARA (gene 5465) (Q07869 whole entry, looked up, the tested form may be a part): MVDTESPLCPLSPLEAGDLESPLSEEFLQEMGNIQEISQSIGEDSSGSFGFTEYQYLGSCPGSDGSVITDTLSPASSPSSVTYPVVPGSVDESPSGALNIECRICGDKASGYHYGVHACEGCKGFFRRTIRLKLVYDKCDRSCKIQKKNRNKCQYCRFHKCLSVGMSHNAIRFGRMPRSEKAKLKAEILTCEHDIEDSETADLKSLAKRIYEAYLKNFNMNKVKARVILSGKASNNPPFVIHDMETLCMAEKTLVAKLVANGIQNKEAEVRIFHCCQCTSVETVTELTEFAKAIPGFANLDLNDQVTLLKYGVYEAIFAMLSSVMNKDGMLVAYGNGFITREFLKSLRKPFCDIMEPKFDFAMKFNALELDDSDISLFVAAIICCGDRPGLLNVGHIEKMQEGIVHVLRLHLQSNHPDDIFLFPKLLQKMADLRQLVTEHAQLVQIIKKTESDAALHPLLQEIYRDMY
Method in brief: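 Reporter transcripts quantified by RT-PCR plus capillary electrophoresis after 24 h treatment, fitted upward relative to DMSO. Cells: human HepG2 transiently carrying multiple GAL4-UAS reporter units driven by NR-Gal4 chimeras.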

[20] = target: Nuclear receptor subfamily 4 group A member 2 (Homo sapiens) (UniProt P43354); test: ATG_NURR1_TRANS: Attagene TRANS-FACTORIAL HepG2 Assay for human Nuclear Receptor Related Protein 1 (NURR1) (AID 2282985); details: HepG2 Attagene TRANS reporter, mRNA readout
Sequence of Nuclear receptor subfamily 4 group A member 2 (Homo sapiens) (P43354 whole entry, looked up, the tested form may be a part): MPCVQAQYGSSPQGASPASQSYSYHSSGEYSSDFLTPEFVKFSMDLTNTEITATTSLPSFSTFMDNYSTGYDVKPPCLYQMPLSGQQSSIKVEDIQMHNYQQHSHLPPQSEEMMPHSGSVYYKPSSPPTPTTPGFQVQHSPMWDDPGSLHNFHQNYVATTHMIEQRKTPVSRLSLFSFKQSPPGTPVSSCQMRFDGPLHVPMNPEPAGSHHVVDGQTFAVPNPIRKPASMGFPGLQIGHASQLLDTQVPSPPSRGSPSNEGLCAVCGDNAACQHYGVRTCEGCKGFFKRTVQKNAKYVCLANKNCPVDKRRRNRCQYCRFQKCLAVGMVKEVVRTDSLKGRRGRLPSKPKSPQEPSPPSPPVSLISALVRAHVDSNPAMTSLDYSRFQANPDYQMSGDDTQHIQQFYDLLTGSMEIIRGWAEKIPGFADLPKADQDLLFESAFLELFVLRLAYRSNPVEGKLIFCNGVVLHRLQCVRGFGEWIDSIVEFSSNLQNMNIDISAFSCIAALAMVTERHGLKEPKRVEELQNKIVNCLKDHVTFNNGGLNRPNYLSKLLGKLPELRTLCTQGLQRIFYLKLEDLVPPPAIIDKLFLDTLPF
Method in brief: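 Reporter transcript induction, measured by RT-PCR with fluorescent labelling, HpaI digestion and capillary electrophoresis, after 24 hr dosing of human HepG2 cells transiently expressing an exogenous NR-Gal4 fusion with GAL4-UAS-driven reporters; DMSO as baseline.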

Measured: AC50

c1ccc(P(c2ccccc2)c2ccccc2)cc1
active: [3] 38.6 µM
inactive: [1] | [2] | [4]

C[N+](C)(C)CC(=O)O
inactive: [1] | [5] | [2] | [6] | [7] | [8]

N#CCCCCC#N
not listed: [1] | [2] | [3] | [5] | [6] | [8] | [19] | [20]
inactive: all other assays above

CC(C)COP(=O)(OCC(C)C)OCC(C)C
active: [10] 128 µM
inactive: [9] | [1] | [12] | [13] | [3] | [14] | [15] | [17] | [4] | [18]

CCOP(=O)(OCC)OCC
not listed: [1] | [5] | [8] | [9] | [12] | [13] | [14] | [20]
inactive: all other assays above

CC1CCC(=O)O1 (stereo not given)
inactive: [20] | [6] | [7] | [16] | [17] | [18]

Nc1ccccc1C(=O)OCCc1ccccc1
active: [3] 33.4 µM
not listed: [1] | [5] | [9] | [10] | [12] | [13] | [14]
inactive: all other assays above

Oc1ccc(C2(c3ccc(O)cc3)c3ccccc3-c3ccccc32)cc1
active: [1] 18.6 µM | [12] 11.5 µM and 9 µM | [13] 9.96 µM and 9.53 µM | [14] 13.2 µM and 11.4 µM | [16] 0.265 µM | [17] 906 nM | [18] 67.8 µM
not listed: [3] | [6] | [7] | [11]
inactive: all other assays above

N#CCCCl
inactive: [1] | [5] | [19] | [7] | [3] | [15] | [16] | [17] | [4]

CC(=O)c1cc2c(cc1C)C(C)(C)C(C)CC2(C)C (stereo not given)
active: [9] 179 µM | [8] 22.8 µM | [3] 5.85 µM
inactive: [5] | [11] | [2] | [15] | [16] | [17] | [18]

Oc1cc(Cl)ccc1Cl
inactive: [10] | [1] | [5] | [2] | [12] | [13] | [19] | [14] | [16] | [17] | [4]

CC1(C)[C@H](C(=O)O[C@H](C#N)c2cccc(Oc3ccccc3)c2)[C@@H]1C=C(Br)Br
active: [12] 0.0401 µM | [13] 0.3 µM | [14] 0.252 µM
inactive: [10] | [5] | [20] | [12] | [13] | [6] | [3] | [14] | [15] | [17] | [4] | [18]

CC(C)(c1cc(Cl)c(O)c(Cl)c1)c1cc(Cl)c(O)c(Cl)c1
active: [20] 47.9 µM | [12] 9.36 µM | [13] 32.1 µM | [3] 9.09 µM | [14] 20 µM | [15] 46.1 µM and 33.1 µM | [17] 48.2 µM and 17.7 µM | [4] 62.3 µM | [18] 19.7 µM
inactive: [10] | [1] | [11] | [4] | [18]

C=CC(=O)OCC(CC)CCCC (stereo not given)
not listed: [2] | [6] | [9] | [10] | [16]
inactive: all other assays above

C[N+](C)=CCl
inactive: [5] | [6] | [8]

CCCCCCCCCCCC#N
inactive: [2] | [20] | [19] | [6] | [8] | [16] | [17] | [18]
active: [9] 165 µM | [12] 37.8 µM | [13] 27.5 µM | [3] 44.5 µM | [14] 20.6 µM
